We go through 1 sequence from PMC7862700, “An all-to-all approach to the identification of sequence-specific readers for epigenetic DNA modifications on cytosine”.

What all share (assay): DAPPL (digital affinity profiling via proximity ligation, sequencing); 10 mM Tris-HCl pH 7.5, 50 mM NaCl, 1 mM DTT, 4% glycerol, room temperature, 30 min; GST-TFs on glutathione beads, 16-mer random dsDNA library, 0.1% formaldehyde crosslink after washing; high values mean tight binding
Assay [1] concerns the target T1, FEV (Homo sapiens, UniProt Q99581 1-238).
T1 sequence: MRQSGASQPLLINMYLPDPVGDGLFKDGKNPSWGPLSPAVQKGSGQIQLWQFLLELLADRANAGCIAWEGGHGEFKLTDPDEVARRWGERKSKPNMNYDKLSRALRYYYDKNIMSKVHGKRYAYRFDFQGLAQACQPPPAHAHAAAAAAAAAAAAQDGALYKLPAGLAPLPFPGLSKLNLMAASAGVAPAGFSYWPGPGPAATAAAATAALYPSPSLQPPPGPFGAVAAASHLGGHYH
As to conditions: protein: recombinant; tags: N-terminal GST; dsDNA, one strand shown. The essentials: (§1)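 Pools were built from human transcription factors expressed in yeast as GST fusions, captured on glutathione beads and DNA-barcoded, along with a tag-only sample. Incubation with 200 nmole of a 16-mer random double-stranded DNA library lasted 30 min at room temperature in Tris/NaCl/DTT/glycerol buffer, and was followed by washing, 0.1% formaldehyde crosslinking, proximity ligation, PCR amplification and Illumina NextSeq500 sequencing. Binding signal is the quotient of each hexamer's read frequency for a factor and its frequency for the tag-only sample.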

The target of assay [2] is ETV5 (Homo sapiens, UniProt P41161 1-510). To be noted: protein: recombinant; tags: N-terminal GST; dsDNA, one strand shown. The gist of the method: as §1
Sequence of ETV5 (P41161 whole entry): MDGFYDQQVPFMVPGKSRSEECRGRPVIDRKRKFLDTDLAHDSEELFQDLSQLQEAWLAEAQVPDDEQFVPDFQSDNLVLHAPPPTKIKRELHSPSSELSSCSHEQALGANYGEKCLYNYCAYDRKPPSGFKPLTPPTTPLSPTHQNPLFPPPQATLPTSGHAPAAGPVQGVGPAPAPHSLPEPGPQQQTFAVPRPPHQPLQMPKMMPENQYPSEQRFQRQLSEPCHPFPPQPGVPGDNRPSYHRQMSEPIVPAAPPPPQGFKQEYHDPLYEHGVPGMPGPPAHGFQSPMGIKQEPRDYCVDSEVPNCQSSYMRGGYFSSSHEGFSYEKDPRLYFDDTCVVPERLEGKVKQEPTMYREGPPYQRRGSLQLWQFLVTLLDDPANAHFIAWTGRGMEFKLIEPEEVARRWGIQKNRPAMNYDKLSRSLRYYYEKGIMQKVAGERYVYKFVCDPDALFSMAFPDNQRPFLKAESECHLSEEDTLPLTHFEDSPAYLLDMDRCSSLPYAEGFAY
In assay [3] the target is HSF1 (Homo sapiens, UniProt Q00613 1-529). As to conditions: protein: recombinant; tags: N-terminal GST; chain copies: 3; dsDNA, one strand shown. The essentials: as §1
Sequence of HSF1 (Q00613 whole entry): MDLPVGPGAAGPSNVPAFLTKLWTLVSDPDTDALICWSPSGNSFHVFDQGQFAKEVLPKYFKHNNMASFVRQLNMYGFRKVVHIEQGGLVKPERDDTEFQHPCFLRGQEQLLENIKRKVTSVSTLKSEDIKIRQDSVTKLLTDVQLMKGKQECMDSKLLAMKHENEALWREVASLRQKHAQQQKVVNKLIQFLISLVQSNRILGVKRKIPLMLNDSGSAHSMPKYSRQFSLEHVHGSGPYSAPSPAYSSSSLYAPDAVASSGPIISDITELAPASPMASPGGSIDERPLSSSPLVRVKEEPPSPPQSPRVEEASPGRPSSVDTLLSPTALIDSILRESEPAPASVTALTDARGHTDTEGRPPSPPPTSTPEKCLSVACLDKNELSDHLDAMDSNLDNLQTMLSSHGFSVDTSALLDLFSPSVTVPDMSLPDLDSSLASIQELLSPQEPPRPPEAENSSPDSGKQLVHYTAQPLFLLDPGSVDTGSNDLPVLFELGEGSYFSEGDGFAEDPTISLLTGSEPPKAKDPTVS
Assay [4] deals with T2, SPIC (Homo sapiens, UniProt Q8N5J4 1-248).
T2 sequence: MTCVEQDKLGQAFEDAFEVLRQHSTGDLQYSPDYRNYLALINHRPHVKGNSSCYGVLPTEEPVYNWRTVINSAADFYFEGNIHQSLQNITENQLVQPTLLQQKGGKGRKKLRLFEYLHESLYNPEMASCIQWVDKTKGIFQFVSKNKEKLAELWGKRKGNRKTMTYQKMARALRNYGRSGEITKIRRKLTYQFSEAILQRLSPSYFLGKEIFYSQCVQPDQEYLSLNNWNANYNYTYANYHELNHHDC
To be noted: protein: recombinant; tags: N-terminal GST; dsDNA, one strand shown. The essentials: as §1

Assay [5] concerns the target ELF4 (Homo sapiens, UniProt Q99607 1-663). As to conditions: protein: recombinant; tags: N-terminal GST; dsDNA, one strand shown. The gist of the method:
as §1

Assay [6] has as its target T3, ELK4 (Homo sapiens, UniProt P28324-2 1-405).
T3 sequence: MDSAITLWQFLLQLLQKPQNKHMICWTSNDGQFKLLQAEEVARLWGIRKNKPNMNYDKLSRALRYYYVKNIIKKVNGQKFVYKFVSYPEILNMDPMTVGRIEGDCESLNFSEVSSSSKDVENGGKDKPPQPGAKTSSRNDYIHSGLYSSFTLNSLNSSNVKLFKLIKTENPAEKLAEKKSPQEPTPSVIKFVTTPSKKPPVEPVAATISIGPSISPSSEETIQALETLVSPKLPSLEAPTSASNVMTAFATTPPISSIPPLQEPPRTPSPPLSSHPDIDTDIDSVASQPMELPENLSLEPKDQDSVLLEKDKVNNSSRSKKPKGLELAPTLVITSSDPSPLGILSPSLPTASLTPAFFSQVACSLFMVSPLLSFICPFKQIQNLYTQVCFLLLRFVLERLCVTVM
As to conditions: protein: recombinant; tags: N-terminal GST; dsDNA, one strand shown. The gist of the method: as §1

The target in assay [7] is T4, ETV2 (Homo sapiens, UniProt O00321 1-342).
T4 sequence: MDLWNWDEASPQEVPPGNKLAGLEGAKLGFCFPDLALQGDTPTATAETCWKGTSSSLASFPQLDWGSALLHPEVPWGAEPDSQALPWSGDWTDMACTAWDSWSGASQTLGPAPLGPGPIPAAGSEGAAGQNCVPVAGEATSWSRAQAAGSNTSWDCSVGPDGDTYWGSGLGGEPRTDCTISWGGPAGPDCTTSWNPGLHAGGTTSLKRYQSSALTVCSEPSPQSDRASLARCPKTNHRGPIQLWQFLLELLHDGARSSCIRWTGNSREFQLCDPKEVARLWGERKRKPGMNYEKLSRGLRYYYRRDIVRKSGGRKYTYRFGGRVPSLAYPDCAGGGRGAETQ
As to conditions: protein: recombinant; tags: N-terminal GST; dsDNA, one strand shown. The essentials:
as §1

Assay [8] concerns the target T5, ELF3 (Homo sapiens, UniProt P78545 1-371).
T5 sequence: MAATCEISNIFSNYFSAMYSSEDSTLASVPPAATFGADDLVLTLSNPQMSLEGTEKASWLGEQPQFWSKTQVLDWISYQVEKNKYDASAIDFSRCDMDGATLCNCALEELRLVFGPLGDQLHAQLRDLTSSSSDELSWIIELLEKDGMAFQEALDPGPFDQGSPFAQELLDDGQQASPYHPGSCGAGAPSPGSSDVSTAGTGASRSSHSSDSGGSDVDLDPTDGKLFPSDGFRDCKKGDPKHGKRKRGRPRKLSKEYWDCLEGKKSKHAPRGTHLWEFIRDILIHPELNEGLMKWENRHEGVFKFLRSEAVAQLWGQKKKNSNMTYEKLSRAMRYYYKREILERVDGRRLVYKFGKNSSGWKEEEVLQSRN
As to conditions: protein: recombinant; tags: N-terminal GST; dsDNA, one strand shown. The essentials:
as §1

In assay [9] the target is CRX (Homo sapiens, UniProt O43186 1-299). As to conditions: protein: recombinant; tags: N-terminal GST; dsDNA, one strand shown. The gist of the method:
as §1

Assay [10] concerns the target ETV1 (Homo sapiens, UniProt P50549 1-477). To be noted: protein: recombinant; tags: N-terminal GST; dsDNA, one strand shown. The gist of the method: as §1
For assay [11], the target named is T6, ERF (Homo sapiens, UniProt P50548 1-548).
T6 sequence: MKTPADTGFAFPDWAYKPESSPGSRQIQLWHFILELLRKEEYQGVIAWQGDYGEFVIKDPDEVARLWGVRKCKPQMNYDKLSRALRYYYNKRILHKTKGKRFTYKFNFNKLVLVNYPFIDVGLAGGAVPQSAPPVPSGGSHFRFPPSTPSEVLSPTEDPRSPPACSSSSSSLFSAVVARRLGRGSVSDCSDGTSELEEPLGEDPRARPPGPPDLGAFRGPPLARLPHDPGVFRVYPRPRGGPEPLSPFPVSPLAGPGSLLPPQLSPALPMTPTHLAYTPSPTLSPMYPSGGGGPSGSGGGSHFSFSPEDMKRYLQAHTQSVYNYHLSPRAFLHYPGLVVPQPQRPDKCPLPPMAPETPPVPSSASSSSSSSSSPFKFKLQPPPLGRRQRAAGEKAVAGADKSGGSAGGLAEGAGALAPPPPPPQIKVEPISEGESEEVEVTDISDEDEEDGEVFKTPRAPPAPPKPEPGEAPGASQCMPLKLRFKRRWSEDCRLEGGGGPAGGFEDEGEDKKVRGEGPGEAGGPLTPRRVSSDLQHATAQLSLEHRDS
To be noted: protein: recombinant; tags: N-terminal GST; dsDNA, one strand shown. The gist of the method: as §1

Assay [12] addresses T7, ETV3L (Homo sapiens, UniProt Q6ZN32 1-361).
T7 sequence: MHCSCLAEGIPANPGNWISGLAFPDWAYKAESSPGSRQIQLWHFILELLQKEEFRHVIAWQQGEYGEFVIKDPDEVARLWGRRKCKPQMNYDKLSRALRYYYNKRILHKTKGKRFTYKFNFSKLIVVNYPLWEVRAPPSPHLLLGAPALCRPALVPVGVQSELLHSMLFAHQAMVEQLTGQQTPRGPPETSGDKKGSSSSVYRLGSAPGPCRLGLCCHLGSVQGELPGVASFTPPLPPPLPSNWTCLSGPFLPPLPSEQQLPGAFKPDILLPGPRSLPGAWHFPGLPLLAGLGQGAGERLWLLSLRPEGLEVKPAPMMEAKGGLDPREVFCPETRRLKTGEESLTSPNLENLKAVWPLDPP
As to conditions: protein: recombinant; tags: N-terminal GST; dsDNA, one strand shown. The gist of the method: as §1

Assay [13] concerns the target T8, ETS2 (Homo sapiens, UniProt P15036 1-469).
T8 sequence: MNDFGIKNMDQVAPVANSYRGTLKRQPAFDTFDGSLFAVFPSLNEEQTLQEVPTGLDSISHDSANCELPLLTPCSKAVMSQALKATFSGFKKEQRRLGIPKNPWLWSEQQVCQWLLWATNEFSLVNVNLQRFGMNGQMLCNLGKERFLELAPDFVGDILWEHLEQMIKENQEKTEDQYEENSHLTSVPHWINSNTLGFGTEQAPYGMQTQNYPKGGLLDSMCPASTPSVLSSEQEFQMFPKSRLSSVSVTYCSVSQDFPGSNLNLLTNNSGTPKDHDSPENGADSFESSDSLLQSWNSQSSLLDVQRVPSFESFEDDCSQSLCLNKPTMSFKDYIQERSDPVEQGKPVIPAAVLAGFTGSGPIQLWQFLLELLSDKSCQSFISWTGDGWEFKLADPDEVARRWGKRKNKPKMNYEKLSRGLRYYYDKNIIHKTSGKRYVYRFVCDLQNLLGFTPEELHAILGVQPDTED
To be noted: protein: recombinant; tags: N-terminal GST; dsDNA, one strand shown. The gist of the method:
as §1

In assay [14] the target is T9, SPDEF (Homo sapiens, UniProt O95238 1-335).
T9 sequence: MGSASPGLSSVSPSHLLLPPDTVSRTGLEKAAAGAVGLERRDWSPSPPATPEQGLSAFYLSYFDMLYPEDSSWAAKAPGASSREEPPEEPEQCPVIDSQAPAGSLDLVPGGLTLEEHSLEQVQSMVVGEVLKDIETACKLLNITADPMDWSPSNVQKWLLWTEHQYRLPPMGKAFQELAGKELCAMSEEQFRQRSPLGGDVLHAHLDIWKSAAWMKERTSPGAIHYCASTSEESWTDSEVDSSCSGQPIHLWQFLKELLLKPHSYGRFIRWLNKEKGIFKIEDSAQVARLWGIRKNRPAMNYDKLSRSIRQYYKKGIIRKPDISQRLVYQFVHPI
As to conditions: protein: recombinant; tags: N-terminal GST; dsDNA, one strand shown. The gist of the method:
as §1

Assay [15] addresses T10, ETV7 (Homo sapiens, UniProt Q9Y603 1-341).
T10 sequence: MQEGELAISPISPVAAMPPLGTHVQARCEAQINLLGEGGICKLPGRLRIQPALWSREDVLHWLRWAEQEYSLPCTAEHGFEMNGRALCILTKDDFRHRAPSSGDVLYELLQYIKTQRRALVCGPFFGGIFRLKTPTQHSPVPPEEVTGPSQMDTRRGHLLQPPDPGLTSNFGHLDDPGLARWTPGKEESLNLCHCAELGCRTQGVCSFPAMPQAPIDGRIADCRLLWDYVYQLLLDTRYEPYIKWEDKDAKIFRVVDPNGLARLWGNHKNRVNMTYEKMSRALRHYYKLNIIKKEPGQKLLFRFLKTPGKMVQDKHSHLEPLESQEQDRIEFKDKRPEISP
To be noted: protein: recombinant; tags: N-terminal GST; dsDNA, one strand shown. The gist of the method:
as §1

For assay [16], the target named is T11, ELF5 (Homo sapiens, UniProt Q9UKW6-2 1-255).
T11 sequence: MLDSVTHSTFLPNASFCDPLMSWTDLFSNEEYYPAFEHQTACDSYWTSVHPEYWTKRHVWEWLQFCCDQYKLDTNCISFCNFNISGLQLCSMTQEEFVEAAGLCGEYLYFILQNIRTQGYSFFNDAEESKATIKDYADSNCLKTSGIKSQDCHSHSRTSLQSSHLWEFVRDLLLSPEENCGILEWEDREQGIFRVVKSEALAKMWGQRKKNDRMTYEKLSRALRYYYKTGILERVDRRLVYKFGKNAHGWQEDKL
To be noted: protein: recombinant; tags: N-terminal GST; dsDNA, one strand shown. The gist of the method: as §1

Assay [17] addresses T12, ETV3 (Homo sapiens, UniProt P41162-2 1-143).
T12 sequence: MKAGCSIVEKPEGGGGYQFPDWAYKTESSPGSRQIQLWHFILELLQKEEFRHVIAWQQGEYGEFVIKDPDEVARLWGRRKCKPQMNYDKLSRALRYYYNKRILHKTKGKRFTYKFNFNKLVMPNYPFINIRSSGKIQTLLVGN
As to conditions: protein: recombinant; tags: N-terminal GST; dsDNA, one strand shown. The gist of the method:
as §1

In assay [18] the target is ETV6 (Homo sapiens, UniProt P41212 1-452). To be noted: protein: recombinant; tags: N-terminal GST; dsDNA, one strand shown. The essentials:
as §1

Sequence of ETV6 (P41212 whole entry): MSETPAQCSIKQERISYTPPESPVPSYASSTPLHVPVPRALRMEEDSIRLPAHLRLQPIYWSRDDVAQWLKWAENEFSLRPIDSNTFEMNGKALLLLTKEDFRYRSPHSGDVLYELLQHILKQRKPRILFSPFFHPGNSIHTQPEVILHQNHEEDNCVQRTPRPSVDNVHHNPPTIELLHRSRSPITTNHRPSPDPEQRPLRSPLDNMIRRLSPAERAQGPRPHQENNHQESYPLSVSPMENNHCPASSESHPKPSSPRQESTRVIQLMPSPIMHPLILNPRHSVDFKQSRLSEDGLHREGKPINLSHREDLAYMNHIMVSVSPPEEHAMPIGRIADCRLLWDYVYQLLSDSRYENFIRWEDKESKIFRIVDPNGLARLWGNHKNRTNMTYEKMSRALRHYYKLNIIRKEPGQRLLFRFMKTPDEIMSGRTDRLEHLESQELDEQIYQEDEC
Sequence of ELF4 (Q99607 whole entry): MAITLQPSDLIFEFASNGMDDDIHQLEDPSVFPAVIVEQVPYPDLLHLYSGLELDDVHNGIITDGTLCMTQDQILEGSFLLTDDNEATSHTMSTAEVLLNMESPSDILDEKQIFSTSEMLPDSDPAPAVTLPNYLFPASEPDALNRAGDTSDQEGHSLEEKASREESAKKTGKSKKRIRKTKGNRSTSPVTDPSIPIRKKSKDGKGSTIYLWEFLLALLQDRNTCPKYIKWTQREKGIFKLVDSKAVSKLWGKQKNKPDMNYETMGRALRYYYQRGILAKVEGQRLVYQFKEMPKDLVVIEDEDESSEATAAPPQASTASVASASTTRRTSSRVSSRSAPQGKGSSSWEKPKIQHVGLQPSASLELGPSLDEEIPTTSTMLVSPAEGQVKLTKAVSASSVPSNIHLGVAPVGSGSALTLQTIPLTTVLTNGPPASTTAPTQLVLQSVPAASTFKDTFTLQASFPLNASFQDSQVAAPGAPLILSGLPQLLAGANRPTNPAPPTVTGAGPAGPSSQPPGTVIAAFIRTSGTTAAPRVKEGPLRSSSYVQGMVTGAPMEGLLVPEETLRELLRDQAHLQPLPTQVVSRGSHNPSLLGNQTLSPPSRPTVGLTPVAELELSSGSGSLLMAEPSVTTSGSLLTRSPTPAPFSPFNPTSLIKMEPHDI
Sequence of ETV1 (P50549 whole entry): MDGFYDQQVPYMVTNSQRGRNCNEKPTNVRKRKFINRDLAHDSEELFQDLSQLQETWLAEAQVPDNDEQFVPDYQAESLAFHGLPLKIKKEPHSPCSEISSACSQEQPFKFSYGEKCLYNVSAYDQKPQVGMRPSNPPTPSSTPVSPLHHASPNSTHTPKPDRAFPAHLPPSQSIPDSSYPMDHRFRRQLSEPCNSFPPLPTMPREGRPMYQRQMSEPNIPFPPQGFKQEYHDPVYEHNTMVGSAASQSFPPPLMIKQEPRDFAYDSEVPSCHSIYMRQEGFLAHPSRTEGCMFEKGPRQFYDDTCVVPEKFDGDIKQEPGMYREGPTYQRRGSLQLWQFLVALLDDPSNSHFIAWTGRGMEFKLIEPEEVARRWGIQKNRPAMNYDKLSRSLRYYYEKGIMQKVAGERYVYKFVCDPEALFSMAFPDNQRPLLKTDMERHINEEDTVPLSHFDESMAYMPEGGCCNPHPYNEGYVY
Sequence of CRX (O43186 whole entry): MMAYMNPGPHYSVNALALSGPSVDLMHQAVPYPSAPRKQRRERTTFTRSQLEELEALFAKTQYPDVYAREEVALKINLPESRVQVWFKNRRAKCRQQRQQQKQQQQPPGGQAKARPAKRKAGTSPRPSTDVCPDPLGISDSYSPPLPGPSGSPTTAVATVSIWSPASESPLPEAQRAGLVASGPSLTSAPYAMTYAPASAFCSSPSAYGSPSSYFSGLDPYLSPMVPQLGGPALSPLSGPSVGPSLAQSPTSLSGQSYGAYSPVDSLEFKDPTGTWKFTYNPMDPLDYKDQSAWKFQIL

On to GCTCAC, for which the binding signal in assay [1] was 1.54 fold enrichment (6-mer frequency, TF over GST control); in [2], 1.47 fold enrichment (6-mer frequency, TF over GST control); in assay [3], 1.22 fold enrichment (6-mer frequency, TF over GST control); in [4] it was 1.32 fold enrichment (6-mer frequency, TF over GST control); in [5], 1.53 fold enrichment (6-mer frequency, TF over GST control); in [6], 1.53 fold enrichment (6-mer frequency, TF over GST control). The binding signal in [7] was 1.63 fold enrichment (6-mer frequency, TF over GST control); in assay [8], 1.49 fold enrichment (6-mer frequency, TF over GST control); in assay [9] it was 1.37 fold enrichment (6-mer frequency, TF over GST control); in assay [10] it was 1.37 fold enrichment (6-mer frequency, TF over GST control); in [11], 1.58 fold enrichment (6-mer frequency, TF over GST control); in assay [12], 1.57 fold enrichment (6-mer frequency, TF over GST control). Also, the binding signal was 1.43 fold enrichment (6-mer frequency, TF over GST control) in assay [13]; 1.42 fold enrichment (6-mer frequency, TF over GST control) in [14]; 1.4 fold enrichment (6-mer frequency, TF over GST control) in [15]; 1.49 fold enrichment (6-mer frequency, TF over GST control) in assay [16]; 1.47 fold enrichment (6-mer frequency, TF over GST control) in [17]; 1.45 fold enrichment (6-mer frequency, TF over GST control) in [18].
